# PubChem BioAssay (NCATS)
# Calls of active or inactive are those of the source. Calls come from the whole dose curve; as a rule, active = well fitted curve in the direction sought with a large enough effect; inconclusive = small, poorly fitted or top-dose-only effect, or another doubt; inactive = no such curve, though single readings can be large or run the other way.
# Biological target: Hexokinase-4 (Homo sapiens) + Glucokinase regulatory protein (Homo sapiens) (UniProt P35557+Q14397)
# Assay: qHTS assay for inhibitors of recombinant human GCK-GKRP interaction: HTRF assay (AID 743207);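 note: 0% = DMSO with GCK present and -100% = DMSO wells lacking GCK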
# Conditions: recombinant GCK-GKRP HTRF binding, 60 min, with sorbitol-6-phosphate; series mostly up to 57.5 µM; activity change, negative = inhibition: at the top concentration
# Summary of the method: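 HTRF binding of 5 nM GST-GCK and 5 nM FLAG-GKRP with 2 uM S6P in pH 7.1 Hepes buffer (MgCl2, KCl, DTT, Tween 20, BSA). Anti-FLAG XL665 and anti-GST donor added, 60 min at room temperature; 665/615 nm read, normalized to with- and without-GCK controls.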
# Hexokinase-4 (Homo sapiens) + Glucokinase regulatory protein (Homo sapiens), sequence (P35557 whole entry, looked up): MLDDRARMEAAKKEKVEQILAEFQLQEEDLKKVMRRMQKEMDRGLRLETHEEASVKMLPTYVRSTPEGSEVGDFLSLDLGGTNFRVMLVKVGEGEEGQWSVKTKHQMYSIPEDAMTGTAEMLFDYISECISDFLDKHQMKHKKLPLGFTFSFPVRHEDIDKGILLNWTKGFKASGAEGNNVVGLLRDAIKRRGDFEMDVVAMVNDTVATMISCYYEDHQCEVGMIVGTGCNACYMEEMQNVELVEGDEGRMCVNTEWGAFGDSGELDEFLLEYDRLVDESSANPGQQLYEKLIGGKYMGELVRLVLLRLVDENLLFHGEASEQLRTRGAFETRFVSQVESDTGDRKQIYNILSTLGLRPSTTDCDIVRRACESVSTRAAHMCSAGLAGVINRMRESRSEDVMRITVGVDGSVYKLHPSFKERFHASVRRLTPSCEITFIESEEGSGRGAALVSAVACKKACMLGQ
# Hexokinase-4 (Homo sapiens) + Glucokinase regulatory protein (Homo sapiens), sequence (Q14397 whole entry, looked up): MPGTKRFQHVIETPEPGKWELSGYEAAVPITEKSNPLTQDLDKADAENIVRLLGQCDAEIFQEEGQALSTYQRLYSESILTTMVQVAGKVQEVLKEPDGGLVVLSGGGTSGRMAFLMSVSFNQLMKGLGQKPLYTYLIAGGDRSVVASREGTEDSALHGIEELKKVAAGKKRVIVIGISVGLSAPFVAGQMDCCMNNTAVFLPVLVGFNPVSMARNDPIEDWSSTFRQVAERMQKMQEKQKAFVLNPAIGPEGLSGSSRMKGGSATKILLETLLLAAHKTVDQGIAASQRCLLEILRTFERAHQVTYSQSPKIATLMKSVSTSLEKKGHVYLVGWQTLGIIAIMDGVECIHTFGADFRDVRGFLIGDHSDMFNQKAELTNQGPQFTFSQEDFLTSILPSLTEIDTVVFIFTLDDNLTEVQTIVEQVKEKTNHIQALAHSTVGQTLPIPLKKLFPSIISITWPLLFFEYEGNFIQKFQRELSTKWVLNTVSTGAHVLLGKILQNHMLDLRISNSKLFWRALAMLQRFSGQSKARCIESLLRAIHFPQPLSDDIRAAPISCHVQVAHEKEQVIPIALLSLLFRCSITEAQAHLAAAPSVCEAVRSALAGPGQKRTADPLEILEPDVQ
row,Structure (SMILES),"activity change, negative = inhibition"
1,COC(=O)[C@@H](N)Cc1ccc(O)c(O)c1,-11.9% (inactive)
2,NC1=NCC2c3ccccc3Cc3ccccc3N12 (centres undefined),18.3% (inactive)
3,CC[N+](C)(C)c1cccc(O)c1,-0.0902% (inactive)
4,COc1cc(C(=O)OCCCN2CCCN(CCCOC(=O)c3cc(OC)c(OC)c(OC)c3)CC2)cc(OC)c1OC,-6.1% (inactive)
5,O=C1NCN(c2ccccc2)C12CCN(CCCC(c1ccc(F)cc1)c1ccc(F)cc1)CC2,5.55% (inactive)
6,CC(C)(Oc1ccc(CCNC(=O)c2ccc(Cl)cc2)cc1)C(=O)O,2.38% (inactive)
7,Cc1nnc(SCC2=C(C(=O)O)N3C(=O)[C@@H](NC(=O)Cn4cnnn4)[C@H]3SC2)s1,-4.44% (inactive)
8,Cc1cccc(C)c1NC(=O)C(C)N (centres undefined),-10.3% (inactive)
9,CN(C)C(=O)Oc1ccc[n+](C)c1,7.28% (inactive)
10,O=C1CC2(CCCC2)CC(=O)N1CCCCN1CCN(c2ncccn2)CC1,2.68% (inactive)
11,COc1ccc2c(c1OC)C(=O)O[C@@H]2[C@H]1c2c(cc3c(c2OC)OCO3)CCN1C,-18% (inactive)
12,COC(=O)[C@H]1[C@H]2C[C@@H]3c4[nH]c5cc(OC)ccc5c4CCN3C[C@H]2C[C@@H](OC(=O)c2cc(OC)c(OC)c(OC)c2)[C@@H]1OC,-3.52% (inactive)
13,CN1CCN(CC(=O)N2c3ccccc3C(=O)Nc3cccnc32)CC1,-13.9% (inactive)
14,CCN(CC)CCOCCOC(=O)C1(c2ccccc2)CCCC1,19.4% (inactive)
15,CCCCCN(CCCCC)C(=O)C(CCC(=O)O)NC(=O)c1ccc(Cl)c(Cl)c1 (centres undefined),12.9% (inactive)
16,CN(C)C(=O)Oc1cccc([N+](C)(C)C)c1,-11.5% (inactive)
17,Fc1ccc(C(c2ccc(F)cc2)N2CCN(C/C=C/c3ccccc3)CC2)cc1,10.5% (inactive)
18,CCCC(C(=O)OCCN(CC)CC)(c1ccccc1)c1ccccc1,11.2% (inactive)
19,O=C(O)CCCCCCCC(=O)O,-7.89% (inactive)
20,N[C@@H](COP(=O)(O)O)C(=O)O,8.78% (inactive)
21,COCCc1ccc(OCC(O)CNC(C)C)cc1 (centres undefined),-3.61% (inactive)
22,Cc1cc(C)c(/C=C2\C(=O)Nc3ccccc32)[nH]1,11.4% (inactive)
23,CC1=NS(=O)(=O)c2cc(Cl)ccc2N1,-13% (inactive)
24,CCNC(=O)N1CCN(CCCC(c2ccc(F)cc2)c2ccc(F)cc2)CC1,-4.57% (inactive)
